The values that follow come from PubChem BioAssay (Tox21).

Assay [1] can be described thus: qHTS assay to identify small molecule antagonists of the glucocorticoid receptor (GR) signaling pathway - cell viability counter screen (AID 720693). Also: nearly all actives have a fitted effect of over 55% in size. Also: potency is read from the fitted curve at half-maximal effect.
Assay [2] in a line: qHTS assay for identifying genotoxic compounds that show differential cytotoxicity against isogenic chicken DT40 cell lines with known DNA damage response pathways - wild type cell line (AID 743012). Also: nearly all actives have a fitted effect of over 60% in size. Also: potency is read from the fitted curve at half-maximal effect. In outline:
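Viability by ATP luminescence (CellTiter-Glo, 30 min RT) after 40 h compound treatment at 37 C/5% CO2, using 300 parental DNA repair-proficient DT40 cells per well.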
In general terms: Quantitative high-throughput screening tests each substance at several concentrations.

A short description of assay [3]: qHTS assay for identifying genotoxic compounds that show differential cytotoxicity against isogenic chicken DT40 cell lines with known DNA damage response pathways - Rev3 mutant cell line (AID 743014). Also: nearly all actives have a fitted effect of over 55% in size. Also: potency is read from the fitted curve at half-maximal effect.
Assay [4] can be described thus: qHTS assay for identifying genotoxic compounds that show differential cytotoxicity against isogenic chicken DT40 cell lines with known DNA damage response pathways - Rad54/Ku70 mutant cell line (AID 743015). Also: nearly all actives have a fitted effect of over 60% in size. Also: potency is read from the fitted curve at half-maximal effect.
Assay [5] is described as follows: qHTS assay to identify small molecule antagonists of the androgen receptor (AR) signaling pathway - cell viability counter screen (AID 743033; also: nearly all actives have a fitted effect of over 45% in size; also: potency is read from the fitted curve at half-maximal effect).
Assay [6] is described as follows: qHTS assay to identify small molecule antagonists of the thyroid receptor (TR) signaling pathway - cell viability counter screen (AID 743064). Also: nearly all actives have a fitted effect of over 50% in size. Also: potency is read from the fitted curve at half-maximal effect. In outline:
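GH3.TRE-Luc rat pituitary cells dosed after 4 hr plating, co-stimulated with T3 at 1 nM final, incubated 23.5 h at 37 C. Viability measured in the same wells by CellTiter-Fluor fluorescence after 30 min further at 37 C.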

Assay [7] can be described thus: qHTS assay to identify small molecule antagonists of the thyroid receptor (TR) signaling pathway (AID 743065). Also: nearly all actives have a fitted effect of over 55% in size. Also: potency is read from the fitted curve at half-maximal effect. Summed up: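 Antagonism measured as loss of luciferase signal in GH3 cells stably carrying a TRE-luciferase reporter, co-treated with compound and T3 (1 nM final) for 23.5 h at 37 C. Viability was read in the same well by CellTiter-Fluor.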
The target of assay [8] is Estrogen receptor (Homo sapiens) (UniProt P03372). Put plainly: qHTS assay to identify small molecule antagonists of the estrogen receptor alpha (ER-alpha) signaling pathway (AID 743069; active = well fitted curve in the direction sought with a large enough effect in the signal ratio in the repeat runs, not every such curve was filed as active; inconclusive = weak or mixed curves, or effect the other way; inactive = no such curve, though single readings can be large or run the other way; the % refers to the signal ratio; also: potency is read from the fitted curve at half-maximal effect). In outline: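 Antagonist mode: compounds in DMSO were co-added with 17beta-estradiol to ER-alpha-bla HEK293 cells (2% charcoal-stripped serum) and left 18 h at 37C. Reporter inhibition was measured as FRET fluorescence after 2 h LiveBLAzer substrate at room temperature.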

The target is the same in assay [9]. The experiment in a line: qHTS assay to identify small molecule agonists of the estrogen receptor alpha (ER-alpha) signaling pathway (AID 743075; calls by dose curve;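 also: HEK293 GripTite cells with ER-alpha and UAS-driven beta-lactamase reporter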; also: potency is read from the fitted curve at half-maximal effect). Particulars: HEK293 ER-alpha-UAS-bla, beta-lactamase FRET ratio, 18 h; activation: at 70.1 µM (top of the series).
Assay [10] shares this target. Put plainly: qHTS assay to identify small molecule agonists of the estrogen receptor alpha (ER-alpha) signaling pathway using the BG1 cell line (AID 743079). Also: nearly all actives have a fitted effect of over 20% in size. The following applies: BG1Luc4E2 cells, ERE-luciferase agonist, 22 h.
The nature of assay [11]: qHTS assay to identify small molecule antagonists of the estrogen receptor alpha (ER-alpha) signaling pathway using the BG1 cell line (AID 743080; calls by dose curve;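 also: BG1 cells stimulated with 17beta-estradiol alongside compound; nearly all actives have a fitted effect of over 25% in size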; also: potency is read from the fitted curve at half-maximal effect). Summed up:
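BG1-Luc-4E2 cells (endogenous full-length ER-alpha, 4xERE luciferase) hormone-starved 5 days in charcoal-stripped FBS, plated 4,000/well for 24 h, then compound plus 17beta-estradiol for 21.5 h at 37 C; ONE-Glo luminescence read.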

The nature of assay [12]: qHTS assay to identify small molecule antagonists of the estrogen receptor alpha (ER-alpha) signaling pathway using the BG1 cell line - cell viability counter screen (AID 743081).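 Also: compound given together with 17beta-estradiol as the ER stimulus; nearly all actives have a fitted effect of over 45% in size.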 Also: potency is read from the fitted curve at half-maximal effect.
The next assay deals with Aromatase (Homo sapiens) (UniProt P11511). Put plainly: qHTS assay to identify aromatase inhibitors (AID 743083). Also: nearly all actives have a fitted effect of over 55% in size. Also: potency is read from the fitted curve at half-maximal effect.
Assay [13] relates to thyroid hormone receptor (rat, GH3 cells). The experiment in a line: qHTS assay to identify small molecule agonists of the thyroid receptor (TR) signaling pathway (AID 743066; calls by dose curve).
Assay [14] is described as follows: qHTS assay to identify small molecule antagonists of the estrogen receptor alpha (ER-alpha) signaling pathway - cell viability counter screen (AID 743074; calls by dose curve;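 also: HEK293 cells carrying ER-alpha-UAS-bla reporter stimulated with 17beta-estradiol; nearly all actives have a fitted effect of over 45% in size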; also: potency is read from the fitted curve at half-maximal effect).
Assay [15] is described as follows: qHTS assay to identify aromatase inhibitors - cell viability counter screen (AID 743084). Also: potency is read from the fitted curve at half-maximal effect.
Assay [16] can be described thus: qHTS assay to identify small molecule antagonists of the androgen receptor (AR) signaling pathway using the MDA cell line - cell viability counter screen (AID 743041; also: nearly all actives have a fitted effect of over 45% in size). Summed up:
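Viability read by CellTiter-Fluor fluorescence in the same wells as the antagonist screen, added after 15.5 h of a 16 h, 37C exposure. Human breast carcinoma MDA-kb2 AR-luc cells, compounds co-dosed with agonist R1881.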

Assay [17] deals with Androgen receptor (Homo sapiens) (UniProt P10275). Put plainly: qHTS assay to identify small molecule antagonists of the androgen receptor (AR) signaling pathway using the MDA cell line (AID 743042; also: nearly all actives have a fitted effect of over 55% in size). In outline:
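Antagonist mode: compounds plus R1881 agonist added to MDA-kb2 AR-luc cells, incubated 16 h at 37C. Luciferase reporter luminescence quantified, with multiplexed CellTiter-Fluor readout for cell viability.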

For assay [18] the target is unchanged. Put plainly: qHTS assay to identify small molecule agonists of the androgen receptor (AR) signaling pathway using the MDA cell line (AID 743040; also: nearly all actives have a fitted effect of over 20% in size). Summed up:
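Luciferase agonist assay: 16 h compound exposure at 37C without CO2 in MDA-kb2 AR-luc cells, whose MMTV promoter responds to both AR and GR. Luminescence measured after 30 min room-temperature incubation with ONE-Glo.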

Several values for one entry are separate records, joined by “and”; a condition that tells them apart may be missing. Equal values may be shown once. Some structures have more than one record in an assay (separate samples or runs), and their calls can disagree. Activity calls are given as the source filed them. Unless noted, calls follow the shape of the dose curve; as a rule, active = well fitted curve in the direction sought with a large enough effect in the repeat runs; inconclusive = weak or mixed curves; inactive = no such curve, though single readings can be large; an effect the other way counts as inactive or inconclusive.
% is scaled to controls: 0 for no effect and ±100 for the full control effect.

Androgen receptor (Homo sapiens), sequence (P10275 whole entry, looked up): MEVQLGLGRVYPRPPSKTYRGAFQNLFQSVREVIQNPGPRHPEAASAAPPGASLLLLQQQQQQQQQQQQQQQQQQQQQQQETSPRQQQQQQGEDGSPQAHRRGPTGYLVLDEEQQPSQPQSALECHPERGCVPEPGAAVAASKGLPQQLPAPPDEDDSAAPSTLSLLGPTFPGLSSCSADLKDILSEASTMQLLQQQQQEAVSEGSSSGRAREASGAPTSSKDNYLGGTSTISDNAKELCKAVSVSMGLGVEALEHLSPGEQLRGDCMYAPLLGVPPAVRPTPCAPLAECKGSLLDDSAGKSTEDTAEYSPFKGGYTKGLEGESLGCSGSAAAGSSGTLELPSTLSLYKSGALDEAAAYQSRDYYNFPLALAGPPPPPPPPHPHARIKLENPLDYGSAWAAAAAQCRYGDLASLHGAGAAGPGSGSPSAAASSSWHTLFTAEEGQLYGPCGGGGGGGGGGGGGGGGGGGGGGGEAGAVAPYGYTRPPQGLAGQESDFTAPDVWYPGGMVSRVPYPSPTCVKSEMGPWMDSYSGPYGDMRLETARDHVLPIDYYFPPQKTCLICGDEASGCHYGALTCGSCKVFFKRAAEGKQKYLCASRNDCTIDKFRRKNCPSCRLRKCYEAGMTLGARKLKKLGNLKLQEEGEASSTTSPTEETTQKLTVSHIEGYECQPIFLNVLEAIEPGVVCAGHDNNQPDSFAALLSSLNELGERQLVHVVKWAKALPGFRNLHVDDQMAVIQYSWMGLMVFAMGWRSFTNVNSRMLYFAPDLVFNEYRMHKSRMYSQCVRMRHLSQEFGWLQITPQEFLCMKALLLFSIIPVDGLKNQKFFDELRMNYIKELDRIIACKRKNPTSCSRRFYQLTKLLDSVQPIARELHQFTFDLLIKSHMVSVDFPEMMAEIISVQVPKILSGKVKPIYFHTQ
Estrogen receptor (Homo sapiens), sequence (P03372 whole entry, looked up): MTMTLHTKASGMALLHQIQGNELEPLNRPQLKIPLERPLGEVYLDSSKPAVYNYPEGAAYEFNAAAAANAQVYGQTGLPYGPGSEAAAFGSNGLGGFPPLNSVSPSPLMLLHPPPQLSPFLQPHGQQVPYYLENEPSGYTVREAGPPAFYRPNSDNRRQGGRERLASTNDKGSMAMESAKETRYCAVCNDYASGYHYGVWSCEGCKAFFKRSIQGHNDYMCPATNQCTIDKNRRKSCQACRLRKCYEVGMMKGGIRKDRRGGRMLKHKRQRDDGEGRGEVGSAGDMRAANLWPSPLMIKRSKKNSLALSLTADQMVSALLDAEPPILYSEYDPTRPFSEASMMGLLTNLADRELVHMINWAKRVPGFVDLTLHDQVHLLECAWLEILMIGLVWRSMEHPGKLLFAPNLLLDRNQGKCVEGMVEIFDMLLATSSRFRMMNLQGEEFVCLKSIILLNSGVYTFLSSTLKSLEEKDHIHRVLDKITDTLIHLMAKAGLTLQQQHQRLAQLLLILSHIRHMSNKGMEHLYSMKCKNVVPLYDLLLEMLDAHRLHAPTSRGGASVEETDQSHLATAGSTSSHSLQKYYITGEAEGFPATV
Aromatase (Homo sapiens), sequence (P11511 whole entry, looked up): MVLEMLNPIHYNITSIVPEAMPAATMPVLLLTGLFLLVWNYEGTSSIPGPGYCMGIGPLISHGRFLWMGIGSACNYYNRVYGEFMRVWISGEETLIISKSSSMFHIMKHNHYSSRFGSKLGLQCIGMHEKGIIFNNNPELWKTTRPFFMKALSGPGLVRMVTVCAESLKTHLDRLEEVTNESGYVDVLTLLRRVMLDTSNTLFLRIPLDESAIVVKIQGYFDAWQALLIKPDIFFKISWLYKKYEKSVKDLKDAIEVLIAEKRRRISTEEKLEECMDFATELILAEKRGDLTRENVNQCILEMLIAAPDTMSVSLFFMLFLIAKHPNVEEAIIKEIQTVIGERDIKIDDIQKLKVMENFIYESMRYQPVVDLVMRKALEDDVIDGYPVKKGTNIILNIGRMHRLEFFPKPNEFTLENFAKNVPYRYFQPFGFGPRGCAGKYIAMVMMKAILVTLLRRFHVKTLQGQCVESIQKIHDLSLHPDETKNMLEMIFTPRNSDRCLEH

Take `OCCN1CCN(CC/C=C2/c3ccccc3Sc3ccc(C(F)(F)F)cc32)CC1`: the Potency entry (in assay [1]; in assay [8]; in assay [9]; in assay [11]; in assay [12]; with Aromatase (Homo sapiens)) was “inactive” each time. Further, the Potency was 9.44 µM (active) in assay [2]; 13.3 µM (active) in assay [3]; 11.9 µM (active) in [4]; 19 µM (active) in [5]; 15 µM (active) in assay [6]; 11.9 µM (active) in assay [7]. For the same molecule, the activation in assay [10] (at 70.3 µM (top of the series)) was -29.2% (inactive).

Take `O=C(NO)C1(NS(=O)(=O)c2ccc(Oc3ccc(F)cc3)cc2)CCOCC1`: the Potency result in assay [1], in assay [5], in assay [6], in assay [7], in assay [13] and in assay [8] was “inactive” in each case. In addition, the Potency result (in assay [14]; in assay [9]; in assay [12]; with Aromatase (Homo sapiens); in assay [15]) was “inactive” throughout. Further, the Potency in [2] was 54.5 µM (active); in [3] it was 30.6 µM (active); in assay [4] it was 30.6 µM (active).

As to `CC[C@H]1O[C@]2(CC[C@@H]1C)C[C@@H]1C[C@@H](C/C=C(\C)C[C@@H](C)/C=C/C=C3\CO[C@@H]4[C@H](O)C(C)=C[C@@H](C(=O)O1)[C@]34O)O2`, the Potency in [1] is 13.7 µM (active); in assay [2] it was 6.06 µM (active); in [3], 6.8 µM (active); in [4], 6.06 µM (active); in [6], 6.06 µM (active); in assay [7], 5.4 µM (active). Further, the Potency in [14] is 43.3 µM (active); in assay [12], 60.6 µM (active); with Aromatase (Homo sapiens), 30.4 µM (active); in assay [15], 27.1 µM (active). Moreover, in [5], the Potency entry was “inactive”.

Consider `Cc1nc(-c2ccc3c(c2)CCN(CCC2CCC(NC(=O)/C=C/c4ccc(F)cc4)CC2)CC3)no1` (stereo not given), for which the Potency result in [1], in assay [16], in assay [17], in assay [13], in assay [14] and in assay [11] was “inactive” throughout. Further, the Potency result (in assay [12]; with Aromatase (Homo sapiens); in assay [15]) was “inactive” throughout. In addition, the Potency in assay [2] was 0.386 µM (active); in [3], 0.687 µM (active); in assay [4], 0.546 µM (active); in assay [6], 10.9 µM (active); in assay [9], 9.79 µM [inconclusive] (active).

For `OCCN(CCO)c1nc(N2CCCCC2)c2nc(N(CCO)CCO)nc(N3CCCCC3)c2n1`, the Potency result (in assay [1]; in assay [5]; in assay [17]; in assay [13]; in [14]; with Aromatase (Homo sapiens)) was “inactive” each time. Further, the Potency in [2] is 11.9 µM (active); in assay [3], 9.44 µM (active); in assay [4] it was 10.6 µM (active); in assay [7], 23.7 µM (active).

Take `Cc1[nH]cnc1C[C@H]1CCc2c(C)c3ccccc3n2C1=O`: the Potency entry (in assay [1]; in assay [16]; in [14]; in assay [12]; in the assay with Aromatase (Homo sapiens); in assay [15]) was “inactive” throughout. Further, the Potency in assay [2] is 13.3 µM (active) and 26.6 µM (active); in assay [3], 29.8 µM (active) and 21.2 µM (active); in assay [4], 23.7 µM (active); in [6] it was 13.3 µM (active); in assay [7], 23.7 µM (active) and 13.3 µM (active).

Consider `N=C1N=C(N)c2ccccc21`, for which the Potency entry in [1], in assay [16], in assay [13], in assay [14], in assay [9] and in assay [12] was “inactive” each time. The Potency in assay [2] was 17.2 µM (active); in assay [3], 17.2 µM (active); in [4], 17.2 µM (active); in assay [6], 21.7 µM (active); in assay [7], 15.4 µM (active); in the assay with Aromatase (Homo sapiens) it was 38.6 µM (active). Besides, the Potency in [15] was 61.1 µM (active). The activation in assay [10] (at 70.3 µM (top of the series)) is 3.41% (inactive).

On to `COc1cc(-c2nc(NC(=O)c3cc4cc(C)cc(C)c4n3CC(=O)O)sc2CCC2CCCCC2)c(OC)cc1Cl`, for which the Potency in assay [1] is 14.2 µM (active); in [2] it was 35.3 µM (active); in assay [3], 22.3 µM (active); in [4], 22.3 µM (active); in assay [7] it was 11.2 µM (active); in assay [8] it was 3.57 µM [inconclusive] (active). In addition, the figures for the Potency (in assay [14]; with Aromatase (Homo sapiens)) were 28.3 µM (active) and 25 µM (active), respectively. The Potency result in assay [18], in assay [13] and in assay [12] was “inactive” in each case.

Consider `CC(=O)N1CCN(c2ccc(OC[C@H]3CO[C@](Cn4ccnc4)(c4ccc(Cl)cc4Cl)O3)cc2)CC1`, for which the Potency result (in assay [1]; in assay [13]; in assay [8]; in [9]; in assay [12]; with Aromatase (Homo sapiens)) was “inactive” each time. Also, the Potency in [2] is 10.6 µM (active) and 3.86 µM (active); in assay [3], 23.7 µM (active) and 4.33 µM (active); in [4], 21.1 µM (active) and 6.11 µM (active); in assay [5], “inactive and 19.5 µM (active)”; in assay [6], “inactive and 21.7 µM (active)”; in assay [7] it was 26.6 µM (active) and 15.4 µM (active). Besides, the Potency result was “inactive and 43.6 µM (active)” in [14]; 13.3 µM (active) in [11]; “inactive and 61.1 µM (active)” in assay [15].

As to `CC(C)(C)C(=O)OCOC(=O)[C@@H]1N2C(=O)[C@@H](NC(=O)[C@H](N)c3ccccc3)[C@H]2SC1(C)C`, the Potency entry in [1], in assay [2], in assay [3], in assay [4], in assay [16] and in assay [6] was “inactive” throughout. Besides, the Potency entry in assay [7], in assay [13], in assay [8], in assay [14], in assay [9] and in assay [11] was “inactive” throughout. Also, the Potency result (in assay [12]; with Aromatase (Homo sapiens); in assay [15]) was “inactive” in each case. Besides, the activation in [10] (at 32.5 µM (top of the series)) was 0.598% (inactive).

As for `CCc1cc(SCc2sc(-c3ccc(C(F)(F)F)cc3)nc2CN2CCN(c3ccc(OC)cc3)CC2)ccc1OCC(=O)O`, the Potency in [1] is 49 µM (active); in assay [2], 43.3 µM (active); in [3] it was 61.1 µM (active); in assay [4], 30.6 µM (active); in [5], 5.49 µM (active); in assay [6], 24.3 µM (active). Further, the Potency is 12.2 µM (active) in [7] and 54.5 µM (active) with Aromatase (Homo sapiens). Also, in assay [12], the Potency result was “inactive”.

Take `CCOc1nc2cccc(C(=O)OC(C)OC(=O)OC3CCCCC3)c2n1Cc1ccc(-c2ccccc2-c2nn[nH]n2)cc1` (stereo not given): the Potency in assay [1] was 38.9 µM (active); in [2], 34.3 µM (active); in assay [3] it was 19.3 µM (active); in [4], 17.2 µM (active); in assay [5], 30.9 µM (active); with Aromatase (Homo sapiens), 48.5 µM (active). Moreover, the Potency entry in assay [11] and in assay [12] was “inactive” throughout.

On to `CC1=C(C(=O)OC(C)C)C(c2cccc([N+](=O)[O-])c2)C(C(=O)OC2CN(C(c3ccccc3)c3ccccc3)C2)=C(N)N1` (stereo not given), for which the Potency in [1] was 8.49 µM (active); in assay [2] it was 18.8 µM (active); in [3], 18.8 µM (active); in assay [4], 13.3 µM (active); in assay [7], 2.98 µM (active); in assay [14], 23.9 µM (active). Besides, the Potency with Aromatase (Homo sapiens) was 29.8 µM (active). The Potency result in assay [16] was “inactive”.

With `CCOC(=O)O[C@]1(C(=O)OCCl)CC[C@H]2[C@@H]3CCC4=CC(=O)C=C[C@]4(C)[C@H]3[C@@H](O)C[C@@]21C`, the Potency entry in assay [1], in [2], in assay [3], in assay [4], in assay [5] and in [7] was “inactive” in each case. Further, the Potency result (in [13]; in assay [14]; in assay [12]; with Aromatase (Homo sapiens); in [15]) was “inactive” in each case.
